About 2,000 (36%) of roughly 5,500 compounds were called active. Inconclusive results (about 18%) are left out. Some of the results follow. Unmarked numbers belong to inactive results. Cut-off read from the data, not from the text of the source: active = normalized growth mostly below about 0.91 (no sharp cut-off); inconclusive = no clear call, values can overlap the other calls; inactive = mostly above about 0.92.
Test: chemical genetic growth profiling, strain panel (AID 1159580);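 note: tested at 20 µM; growth read once vehicle control cultures reached saturation at 30 °C; 1 = growth at the plate median or of vehicle wells; lower values mean less growth of the strain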
Conditions: growth OD
[1] = S. cerevisiae deletion strains, locus YDL101C, strain DUN1, active compounds read low
[2] = S. cerevisiae deletion strains, locus YHR030C, strain SLT2, active compounds read low

SMILES: OC(c1ccccc1)(c1ccccc1)c1ccncc1
- normalized growth (S. cerevisiae deletion strains, locus YAL013W, strain DEP1, active compounds read low): 1.05
- normalized growth (S. cerevisiae deletion strains, locus YBR229C, strain ROT2, active compounds read low): 1
- normalized growth [1]: 1
- normalized growth (S. cerevisiae deletion strains, locus YDR150W, strain NUM1, active compounds read low): 1.01
- normalized growth (S. cerevisiae deletion strains, locus YEL061C, strain CIN8, active compounds read low): 0.991
- normalized growth (S. cerevisiae deletion strains, locus YGR078C, strain PAC10, active compounds read low): 1.02
- normalized growth (S. cerevisiae deletion strains, locus YGR229C, strain SMI1, active compounds read low): 0.997
- normalized growth [2]: 1.03
- normalized growth (S. cerevisiae deletion strains, locus YHR087W, strain rtc3, active compounds read low): 1.02
- normalized growth (S. cerevisiae deletion strains, locus YJR043C, strain POL32, active compounds read low): 1.01
- normalized growth (S. cerevisiae deletion strains, locus YJR075W, strain HOC1, active compounds read low): 0.984
- normalized growth (S. cerevisiae deletion strains, locus YKL190W, strain CNB1, active compounds read low): 0.996
- normalized growth (S. cerevisiae deletion strains, locus YLR039C, strain RIC1, active compounds read low): 1.03
- normalized growth (S. cerevisiae deletion strains, locus YLR058C, strain SHM2 (second series), active compounds read low): 0.996
- normalized growth (S. cerevisiae deletion strains, locus YLR085C, strain ARP6, active compounds read low): 1.19
- normalized growth (S. cerevisiae deletion strains, locus YLR262C, strain YPT6, active compounds read low): 0.997
- normalized growth (S. cerevisiae deletion strains, locus YML094W, strain GIM5, active compounds read low): 1.04
- normalized growth (S. cerevisiae deletion strains, locus YMR219W, strain ESC1, active compounds read low): 0.999
- normalized growth (S. cerevisiae deletion strains, locus YMR263W, strain SAP30, active compounds read low): 1.03
- normalized growth (S. cerevisiae deletion strains, locus YNL128W, strain TEP1, active compounds read low): 0.999
- normalized growth (S. cerevisiae deletion strains, locus YNL153C, strain GIM3, active compounds read low): 1.02
- normalized growth (S. cerevisiae deletion strains, locus YNL298W, strain CLA4 (second series), active compounds read low): 1.01
- normalized growth (S. cerevisiae deletion strains, locus YNL322C, strain KRE1, active compounds read low): 1
- normalized growth (S. cerevisiae deletion strains, locus YNR030W, strain Alg12, active compounds read low): 1.03
- normalized growth (S. cerevisiae deletion strains, locus YPL055C, strain LGE1, active compounds read low): 1.09
- normalized growth (S. cerevisiae deletion strains, locus YPL241C, strain CIN2, active compounds read low): 1.1
- normalized growth (S. cerevisiae deletion strains, locus YPR135W, strain CTF4, active compounds read low): 1.14
- normalized growth (S. cerevisiae strains, strain wild type, active compounds read low): 1.01

SMILES: Brc1ccc(-c2csc(-c3ccncc3)n2)cc1
- normalized growth (S. cerevisiae deletion strains, locus YAR019C, strain CDC15, active compounds read low): 0.909
- normalized growth (S. cerevisiae deletion strains, locus YBL105C, strain PKC1, active compounds read low): 0.943
- normalized growth (S. cerevisiae deletion strains, locus YBR135W, strain CKS1, active compounds read low): 0.904
- normalized growth (S. cerevisiae deletion strains, locus YBR136W, strain MEC1, active compounds read low): 0.916
- normalized growth (S. cerevisiae deletion strains, locus YBR160W, strain CDC28, active compounds read low): 0.904
- normalized growth (S. cerevisiae deletion strains, locus YDL017W, strain CDC7, active compounds read low): 0.923
- normalized growth (S. cerevisiae deletion strains, locus YDL028C, strain MPS1, active compounds read low): 0.92
- normalized growth [1]: 0.888 (active)
- normalized growth (S. cerevisiae deletion strains, locus YDL108W, strain KIN28, active compounds read low): 0.932
- normalized growth (S. cerevisiae deletion strains, locus YDL132W, strain cdc53, active compounds read low): 0.94
- normalized growth (S. cerevisiae deletion strains, locus YDL214C, strain PRR2, active compounds read low): 0.848
- normalized growth (S. cerevisiae deletion strains, locus YDR052C, strain DBF4, active compounds read low): 0.892 (active)
- normalized growth (S. cerevisiae deletion strains, locus YDR054C, strain cdc34, active compounds read low): 0.862 (active)
- normalized growth (S. cerevisiae deletion strains, locus YDR226W, strain ADK1, active compounds read low): 0.895 (active)
- normalized growth (S. cerevisiae deletion strains, locus YDR477W, strain SNF1, active compounds read low): 0.705
- normalized growth (S. cerevisiae deletion strains, locus YER123W, strain YCK3, active compounds read low): 0.703
- normalized growth (S. cerevisiae deletion strains, locus YER133W, strain GLC7, active compounds read low): 0.683 (active)
- normalized growth (S. cerevisiae deletion strains, locus YFL009W, strain cdc4, active compounds read low): 0.878 (active)
- normalized growth (S. cerevisiae deletion strains, locus YFL029C, strain CAK1, active compounds read low): 0.911
- normalized growth (S. cerevisiae deletion strains, locus YFR003C, strain YPI1, active compounds read low): 0.942
- normalized growth (S. cerevisiae deletion strains, locus YFR019W, strain FAB1, active compounds read low): 0.874
- normalized growth (S. cerevisiae deletion strains, locus YFR028C, strain CDC14, active compounds read low): 0.895
- normalized growth (S. cerevisiae deletion strains, locus YGR040W, strain KSS1, active compounds read low): 0.59 (active)
- normalized growth (S. cerevisiae deletion strains, locus YGR052W, strain FMP48, active compounds read low): 0.41 (active)
- normalized growth (S. cerevisiae deletion strains, locus YGR092W, strain DBF2, active compounds read low): 0.443 (active)
- normalized growth [2]: 0.312 (active)
- normalized growth (S. cerevisiae deletion strains, locus YHR079C, strain IRE1, active compounds read low): 0.632
- normalized growth (S. cerevisiae deletion strains, locus YHR082C, strain KSP1, active compounds read low): 0.635
- normalized growth (S. cerevisiae deletion strains, locus YHR205W, strain SCH9, active compounds read low): 0.622
- normalized growth (S. cerevisiae deletion strains, locus YIL147C, strain SLN1, active compounds read low): 0.919
- normalized growth (S. cerevisiae deletion strains, locus YJL095W, strain BCK1, active compounds read low): 0.149 (active)
- normalized growth (S. cerevisiae deletion strains, locus YJL128C, strain PBS2, active compounds read low): 0.958
- normalized growth (S. cerevisiae deletion strains, locus YJL157C, strain FAR1, active compounds read low): 0.847
- normalized growth (S. cerevisiae deletion strains, locus YJR016C, strain ILV3, active compounds read low): 0.914
- normalized growth (S. cerevisiae deletion strains, locus YJR066W, strain TOR1 (second series), active compounds read low): 0.797
- normalized growth (S. cerevisiae deletion strains, locus YJR066W, strain TOR1, active compounds read low): 0.24 (active)
- normalized growth (S. cerevisiae deletion strains, locus YKL048C, strain ELM1, active compounds read low): 0.889
- normalized growth (S. cerevisiae deletion strains, locus YKL067W, strain YNK1, active compounds read low): 0.856
- normalized growth (S. cerevisiae deletion strains, locus YKL101W, strain HSL1, active compounds read low): 0.889
- normalized growth (S. cerevisiae deletion strains, locus YKL193C, strain SDS22, active compounds read low): 0.891
- normalized growth (S. cerevisiae deletion strains, locus YKL203C, strain TOR2, active compounds read low): 0.221 (active)
- normalized growth (S. cerevisiae deletion strains, locus YLR113W, strain HOG1, active compounds read low): 0.315 (active)
- normalized growth (S. cerevisiae deletion strains, locus YLR133W, strain CKI1, active compounds read low): 0.844
- normalized growth (S. cerevisiae deletion strains, locus YLR403W, strain SFP1, active compounds read low): 0.689
- normalized growth (S. cerevisiae deletion strains, locus YML070W, strain DAK1, active compounds read low): 0.77
- normalized growth (S. cerevisiae deletion strains, locus YMR001C, strain CDC5, active compounds read low): 0.901
- normalized growth (S. cerevisiae deletion strains, locus YMR205C, strain PFK2 (second series), active compounds read low): 0.854
- normalized growth (S. cerevisiae deletion strains, locus YMR277W, strain FCP1, active compounds read low): 0.892
- normalized growth (S. cerevisiae deletion strains, locus YNL006W, strain LST8, active compounds read low): 0.939
- normalized growth (S. cerevisiae deletion strains, locus YNL020C, strain ARK1, active compounds read low): 0.868
- normalized growth (S. cerevisiae deletion strains, locus YNL161W, strain CBK1, active compounds read low): 0.908
- normalized growth (S. cerevisiae deletion strains, locus YNL183C, strain NPR1, active compounds read low): 0.257 (active)
- normalized growth (S. cerevisiae deletion strains, locus YNL207W, strain RIO2, active compounds read low): 0.839 (active)
- normalized growth (S. cerevisiae deletion strains, locus YNL222W, strain SSU72, active compounds read low): 0.938
- normalized growth (S. cerevisiae deletion strains, locus YNL307C, strain MCK1 (second series), active compounds read low): 0.847
- normalized growth (S. cerevisiae deletion strains, locus YOL078W, strain AVO1, active compounds read low): 0.898
- normalized growth (S. cerevisiae deletion strains, locus YOL136C, strain PFK27, active compounds read low): 0.846
- normalized growth (S. cerevisiae deletion strains, locus YOR061W, strain CKA2, active compounds read low): 0.925
- normalized growth (S. cerevisiae deletion strains, locus YOR119C, strain RIO1, active compounds read low): 0.306 (active)
- normalized growth (S. cerevisiae deletion strains, locus YOR231W, strain MKK1, active compounds read low): 0.488 (active)
- normalized growth (S. cerevisiae deletion strains, locus YOR329C, strain SCD5, active compounds read low): 0.933
- normalized growth (S. cerevisiae deletion strains, locus YPL031C, strain PHO85, active compounds read low): 0.687
- normalized growth (S. cerevisiae deletion strains, locus YPL153C, strain RAD53, active compounds read low): 0.609 (active)
- normalized growth (S. cerevisiae deletion strains, locus YPL204W, strain HRR25, active compounds read low): 0.64 (active)
- normalized growth (S. cerevisiae deletion strains, locus YPL209C, strain IPL1, active compounds read low): 0.919
- normalized growth (S. cerevisiae deletion strains, locus YPL256C, strain CLN2, active compounds read low): 0.578 (active)
- normalized growth (S. cerevisiae deletion strains, locus YPR025C, strain CCL1, active compounds read low): 0.92
- normalized growth (S. cerevisiae deletion strains, locus YPR106W, strain ISR1, active compounds read low): 0.919
- normalized growth (S. cerevisiae deletion strains, locus YPR111W, strain DBF20, active compounds read low): 0.902
- normalized growth (S. cerevisiae deletion strains, strain NNK1, active compounds read low): 0.875 (active)
- normalized growth (S. cerevisiae deletion strains, strain TSCII, active compounds read low): 0.88

Source: PubChem BioAssay AID1159580 (chemical genetic matrix, 2015)
